# Experimental data taken from PubChem BioAssay AID2825 (Sanford-Burnham Center for Chemical Genomics, 2010).
# In all, about 330,000 compounds went through this assay and about 1,300 (0.39%) were called active.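 How the source made its calls: active means inhibition of 50% or more; inactive means inhibition below 50%.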 For the sample, actives were picked, then their nearest neighbours and some compounds at random.
# Assay: NALP3 inflammasome inhibitors in reconstituted yeast, primary screen, luminescence, uHTS (AID 2825);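 further: plate controls were induced DMSO wells for no effect and uninduced yeast grown without galactose for full effect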
# Conditions: Yeast reconstituted NLRP3/ASC/caspase-1, beta-gal luminescence, 24 h; at 10 µM; hits give high values
row,Compound,inhibition
1,COc1cc(NC(=O)CN2C(=O)NC(C)(c3ccc(OC(F)F)cc3)C2=O)cc(OC)c1OC (stereo not given),11.2% (inactive)
2,Cc1cc(C(=O)COc2ccc(Br)cc2F)c(C)n1C1CC1,58.4% (active)
3,COCCNC(=O)c1ccc2nc(Cc3ccc(OC)c(OC)c3)oc2c1,20.9% (inactive)
4,O=C1CC2(CCCC2)C(=O)N1CN1CCN(S(=O)(=O)c2ccc(F)cc2F)CC1,20.4% (inactive)
5,O=C1CSC(=S)N1c1ccc(Cl)c(Cl)c1,41.8% (inactive)
6,CC1CCN(C(=S)NC(=O)c2ccccc2Br)CC1,15.7% (inactive)
7,Cc1c(C(=O)N2CCCc3ccccc32)oc2ccccc12,51.5% (active)
8,CCOc1ccc(N2C(=O)CSC2=NC#N)cc1,11.9% (inactive)
9,O=C(Nc1ccccc1C(F)(F)F)c1cc(-c2ccc(O)cc2)on1,32% (inactive)
10,Cc1cccc(C)c1NC(=O)CCS(=O)(=O)c1cccc2nsnc12,-0.246% (inactive)
11,COc1ccccc1C(=O)Nc1ccc(NC(=O)c2ccco2)c(C)c1,50.8% (active)
12,Cc1cc(C)c(/C=C2\C(=O)Nc3ccccc32)[nH]1,55.4% (active)
13,N#Cc1nc(COc2ccc(-c3ccccc3)cc2)oc1NCc1cccnc1,2.98% (inactive)
14,COc1ccccc1OCc1nc2ccccc2s1,59.6% (active)
15,O=C(CNC(=O)c1ccc(Br)o1)Nc1ccccc1,22.4% (inactive)
16,O=C(/C=C/c1ccco1)Nc1ccc(Oc2ccccc2)cc1,22.4% (inactive)
17,COc1ccc(OCC(=O)NCCS(=O)(=O)N2CCN(c3ccc(F)cc3)CC2)cc1,7.19% (inactive)
18,O=C(c1cccc(S(=O)(=O)N2CCCC2)c1)N(Cc1ccco1)C1CCS(=O)(=O)C1 (stereo not given),19.1% (inactive)
19,CCOc1ccc(C2/C(=C(/O)c3ccc4c(c3)CC(C)O4)C(=O)C(=O)N2CCCn2ccnc2)cc1 (stereo not given),15.6% (inactive)
20,CCOC(OCC)c1ccc(/C=C\c2nccc(N)n2)cc1,14.7% (inactive)
21,COc1cc(OC)c(C(=S)N2CCCC2)cc1OC,16% (inactive)
22,Cc1ccc(-c2cn(S(=O)(=O)c3cccc([N+](=O)[O-])c3)nc2N)cc1,-10.8% (inactive)

row,Compound,inhibition
1,CC(C)C(=O)N1CCN(CCN=CC2=C(O)CC(c3ccco3)CC2=O)CC1 (stereo not given),60.8% (active)
2,O=C(NCC1CCCO1)c1ccc(S(=O)(=O)Nc2ccc(F)cc2)cc1 (stereo not given),16.8% (inactive)
3,CCOC(=O)C1CCN(C(=O)CC2C(=O)N(Cc3ccccc3)C(C)c3nc4ccccc4n32)CC1 (stereo not given),-3.2% (inactive)
4,O=C(Cc1ccc(S(=O)(=O)N2CCCC2)s1)NC1CCCCCC1,7.38% (inactive)
5,O=c1[nH]oc(O)c1-c1ncc(C(F)(F)F)cc1Cl,6.26% (inactive)
6,Cc1ccc(NS(=O)(=O)c2cccs2)cc1S(=O)(=O)N1CCCCCC1,8.88% (inactive)
7,CC(NC(=O)c1cc2cc(Cl)ccc2oc1=N)c1ccccc1 (stereo not given),14.4% (inactive)
8,O=c1[nH]c(CCl)nc2cc(-c3ccc(Cl)cc3)sc12,2.25% (inactive)
9,Cn1c(COc2ccc(Cl)cc2)nc2ccccc2c1=O,35.3% (inactive)
10,CC(C)n1c(-c2cccs2)nc2ccccc21,19% (inactive)
11,CC(C)NC(=S)NN=C1CCCCCCCCCCC1,26.8% (inactive)
12,CN(C)c1ccnc2sc(C(=O)c3ccccc3)c(N)c12,64.4% (active)
13,Cc1ccnc(Nc2nc3ccccc3s2)n1,53.7% (active)
14,COc1ccc(NS(=O)(=O)c2cc3c(cc2C)N(C(C)=O)CCO3)cc1,25.6% (inactive)
15,CCC(=O)c1cc(F)ccc1OCC(=O)Nc1ccc2c(c1)OCCO2,26.6% (inactive)
16,O=C(Nc1ccccc1Cl)/C(Cl)=C(\Cl)S(=O)c1ccccc1 (stereo not given),67.4% (active)
17,CN1CCN(C(=O)/C(=C\c2cccs2)NC(=O)c2cccs2)CC1,7.81% (inactive)
18,Cc1nc2sc(C(c3ccco3)N3CCC4(CC3)OCCO4)c(O)n2n1 (stereo not given),13.3% (inactive)
19,O=C(CCC(=O)c1cccs1)Nc1nc2ccccc2s1,3.03% (inactive)
20,CC(=NCc1ccc2c(c1)OCO2)C1=C(O)c2ccccc2C1=O,57.8% (active)
21,O=C1C=C(c2ccc(Cl)cc2)C(=O)N1Nc1ccccc1,74.6% (active)
22,Fc1ccc2cnc(-c3ccccc3)cc2c1,34.3% (inactive)

row,Compound,inhibition
1,CCCNc1ncnc2sc(C)c(C)c12,55.9% (active)
2,O=C(NNC(=O)c1ccco1)Nc1ccccc1,8.53% (inactive)
3,CC(C)C(=O)Nc1ccc2oc(=O)ccc2c1,-3.79% (inactive)
4,Cc1cc(C)nc(NC(=O)Nc2ccccc2C(F)(F)F)n1,54.9% (active)
5,O=C(/C=C/c1ccc(OCc2c(F)cccc2Cl)cc1)N1CCOCC1,28.2% (inactive)
6,Cc1cc(NC(=O)c2ccc(F)cc2)ccc1NC(=O)c1ccco1,12.3% (inactive)
7,O=C(Nc1cc(S(=O)(=O)N2CCCCC2)ccc1Cl)C1COc2ccccc2O1 (stereo not given),4.78% (inactive)
8,CCNC(=O)c1cccc(NC(=O)C2CC(=O)N(CCc3ccccc3)C2)c1 (stereo not given),0.384% (inactive)
9,CCCN(CCc1ccccc1)C1CCc2c(O)cccc2C1 (stereo not given),22.2% (inactive)
10,Cc1c(Cl)c([N+](=O)[O-])nn1CCCC(=O)NC(C)c1ccccc1 (stereo not given),7.95% (inactive)
11,O=C(COc1ccc(Br)cc1F)NC1CCN(Cc2ccccc2)CC1,23% (inactive)
12,Cn1c(=NC(=O)c2cnccn2)sc2ccccc21,25.1% (inactive)
13,COCCn1c(=O)[nH]c2cc(C(=O)NCc3cccnc3)ccc2c1=O,-3.21% (inactive)
14,CC(C(=O)N=Nc1c(O)n(C)c2ccc(Br)cc12)n1cnc2ccccc2c1=O (stereo not given),7.45% (inactive)
15,CC1CC2=C(CC1/C=N/NC(N)=S)C(C)(C)CCC2 (stereo not given),68.6% (active)
16,O=C(N/N=C/c1cccc([N+](=O)[O-])c1)C1CC(=O)N(c2ccc(Br)cc2)C1 (stereo not given),4.22% (inactive)
17,Oc1ccc(/C=N/Nc2ccc(C(F)(F)F)cn2)cc1O,11.3% (inactive)
18,Cn1c(N)c(C(=O)COC(=O)c2cccc(S(=O)(=O)N3CCOCC3)c2)c(=O)n(C)c1=O,3.26% (inactive)
19,CC1CC(C)CN(S(=O)(=O)c2cccc3nonc23)C1 (stereo not given),25% (inactive)
20,Cc1cc(=O)oc2cc(NC(=O)C(C)Oc3ccccc3)ccc12 (stereo not given),10.8% (inactive)
21,CC(C)(c1ccccc1)c1ccc(OCCN2CCCC2)cc1,31.2% (inactive)
